SMILES strings stand for the structures. Screen size: about 300,000 compounds; about 37,000 (12%) were called active. This excerpt belongs to a sample that is enriched for actives. A number with no mark means an inactive call. Cut-off read from the data, not from the text of the source: active = max response mostly above about 13% (no sharp cut-off); inactive = mostly below about 14%.

Consider 24 compounds from PubChem BioAssay AID2314 (National Center for Advancing Translational Sciences (NCATS), 2010).

This assay is described as follows: Cycloheximide Counterscreen for Small Molecule Inhibitors of Shiga Toxin. Note: read at 38.3 µM for the half of the compounds with a filed dose; 0% is about no effect. The settings on record: cell reporter, cycloheximide protein synthesis inhibition counterscreen; hits give high values.
Consider `CC1CC(C)CN(CCOc2cccc3ccccc23)C1` (centres undefined), for which the max response was -3.88%.

Consider `COc1ccc(OC)c(-c2csc(NC(=O)C3=NNC(=O)CC3)n2)c1`, for which the max response was 9%.

Turning to `Cc1noc(C)c1S(=O)(=O)Nc1ccc(C(=O)N2CCN(c3ccc(F)cc3)CC2)cc1`, the max response is 11.8%.

Regarding `O=C(CC1NCCc2ccccc21)Nc1cccc(Cl)c1` (centres undefined), the max response was 30.4% (active).

For `CC(NC(=O)C(=O)Nc1nccs1)c1ccccc1` (centres undefined), the max response was -0.875%.

`COc1ccc(CNC(=O)COc2cccnc2[N+](=O)[O-])cc1`: the max response was -2.66%.

Regarding `COc1ccc(-c2nnc(SC(=O)N3c4ccccc4Sc4ccccc43)o2)cc1`, the max response was 9.5%.

Consider `Cc1ccccc1C(=O)Nc1ccc(N2CCCCCC2)cc1`, for which the max response was 19% (active).

As to `Cc1cccc(NC(=O)Nc2cccc(Oc3c(F)c(F)c(F)c(F)c3F)c2)c1`, the max response was 7.92%.

Turning to `Cc1[nH]c(C)c(S(=O)(=O)N2CCC(C)CC2)c1C(=O)N1CCCC1`, the max response is -1.96%.

For `O=C(Cn1nc(CNc2ccc(Cl)cc2)[n+]2c1CCCCC2)c1ccc(Cl)cc1`, the max response was 11%.

As for `C=CCn1c(SCc2ccccc2)nc2c1c(=O)[nH]c(=O)n2C`, the max response is -1.99%.

Consider `Cn1c(SCC(=O)NC2CCCCC2)nnc1-c1cc2ccccc2o1`, for which the max response is 10.2%.

In the case of `Cc1ccc(F)cc1NC(=O)N1CCCN(c2ccc(C(F)(F)F)cn2)CC1`, the max response was -0.488%.

As to `Oc1c(Br)cccc1/C=N/Nc1c(F)c(F)c(F)c(F)c1F`, the max response was 6.05%.

For `COc1cccc2sc(N(CCCN(C)C)C(=O)CCS(=O)(=O)c3ccccc3)nc12`, the max response was 11.6%.

For `COc1cccc(CNC(=O)C2CCCN(S(=O)(=O)N3CC(C)CC(C)C3)C2)c1` (centres undefined), the max response was 3.03%.

As to `O=C(CN1CCN(c2ncccn2)CC1)Nc1ccccc1C(F)(F)F`, the max response is -6.89%.

As to `Cc1cc(-c2ccc(/C=N/n3cnnc3)o2)c([N+](=O)[O-])cc1C`, the max response is 12.6%.

In the case of `N#Cc1c(NC(=O)c2ccc(N3CCOCC3)c([N+](=O)[O-])c2)sc2c1CCCC2`, the max response was 1.18%.

Consider `Cc1cc(N/C=C\C(=O)c2ccc(Cl)c(Cl)c2)no1`, for which the max response is 11.9% (active).

`Cc1cccc2cc3c(N)c(C(=O)N4CCCc5ccccc54)sc3nc12`: the max response is -2.83%.

For the compound `CCc1ccc(NC(=O)N2CCN(c3ccccc3)CC2)cc1`, the max response was 12%.

Take `COc1ccc(N2CCN(C(=O)c3cccs3)CC2)cc1`: the max response was 20.7% (active).
